High-throughput results (PubChem BioAssay)
HT1080 IDH1KD tx – toxicity to HT-1080 IDH1 knockdown cells (counter line). Potency, µM (series often up to 46.1 µM), inactives show top-dose activity, negative = toxicity, hits mostly cytotoxic. HT-1080 IDH1 knockdown viability, ATP luminescence, 48 h. 360,000 compounds, 2% hits;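 note: 0% = DMSO wells and -100% = cell-free medium wells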
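Assay cells: HT-1080 with IDH1 knockdown, 750 per well, RPMI/5% FBS. Exposure: 48 h at 37 °C following 2 h pre-incubation. Read: CellTiter-Glo luminescence; fitted concentration-response, curve class assigned.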
TGFb SMAD3 inh – blocks TGF-b signaling. HepG2 CAGA-GFP TGF-b/SMAD3 reporter, GFP fluorescence, 18 h; TGF-beta stimulated, 500 pg/mL final. Potency, µM (highest dose often 46.1 µM), for the others: top-dose activity, negative = inhibition, actives largely listed as inhibitors. 410,000 compounds, 1.2% hits; note: % is set by controls: 0 for no effect and ±100 for the full control effect; nearly all actives have a fitted effect of over 65% in size
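HEPG2 CAGA-GFP, 1000 cells/well; 2 h settle, 37 C; cpd via pin tool; TGF-b 500 pg/mL final; 18 h, 37 C; GFP imaging ex488/em500-530; %Activity normalised to -TGF-b and +DMSO controls; CRC fit, curve class.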
HT1080NT lethal – kills 2HG-producing HT-1080-NT fibrosarcoma cells; 360,000 compounds, 1.6% hits; HT-1080-NT fibrosarcoma viability, CellTiter-Glo ATP luminescence, 48 h; Potency, µM (doses to about 46.1 µM), for the others: at the highest dose activity, negative = less viability, usual class: cytotoxic;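 note: NT is the 2HG producing partner of a matched IDH1 knockdown line; 0% = DMSO-treated cells and -100% = media-only wells without cells; nearly all actives have a fitted effect of over 55% in size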
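750 cells/well, RPMI + 5% FBS; 2 h settle, compound pin-transfer, 48 h at 37 degrees C. CellTiter-Glo 10 min RT, luminescence. Normalized to DMSO and media-only wells.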
HepG2 tox – HepG2 cytotoxicity, counter-screen for TGF-b inhibitors. HepG2 CAGA-GFP viability, ATP luminescence, 18 h. Potency, µM (top dose mostly 46.1 µM), for the others: at the top dose activity change, negative = cytotoxicity, most hits filed as cytotoxic. 410,000 compounds, 0.76% hits. AID 588856
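HepG2 CAGA-GFP cells (1000/well, DMEM with 1% FBS) received compound, then TGF-beta at 500 pg/mL final, and were incubated 18 hours at 37 degrees C. Viability was read by CellTiter-Glo luminescence. Media-only wells were set as complete cell-killing and DMSO as no toxicity.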
S2 tox – viability counter-screen for ATXN expression inhibitors. AID 651635. 400,000 compounds, 0.49% hits. Potency, µM (top dose mostly 56.7 µM), hits mostly cytotoxic. S2 cells (HEK-293 line with an ATXN2-luciferase reporter) viability, CellTiter-Fluor protease fluorescence, 24 h; note: nearly all actives have a fitted effect of over 40% in size
ATXN2 expr inh – ATXN2 expression inhibition. AID 1745845. Potency, µM (top dose mostly 57 µM), for the others: top-dose activity change, negative = inhibition, actives largely listed as inhibitors. 360,000 compounds, 0.72% hits. HEK-293 ATXN2-luciferase reporter, luminescence, 24 h; note: % is set by controls: 0 for no effect and ±100 for the full control effect; nearly all actives have a fitted effect of over 55% in size
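qHTS (up to 57 uM final) was run with 24 h compound exposure of reporter cells at 37 °C. Each well was multiplexed: SteadyGlo luminescence measured ATXN2-luciferase expression after a fluorogenic Gly-Phe-AFC viability readout (25 uM final).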
The depositor's hits bear a star; [ ] = remark or other dose. An excerpt weighted towards active compounds, which were near 3.9% of everything screened. Calls come from the whole dose curve; as a rule, active = well fitted curve in the direction sought with a large enough effect; inconclusive = small, poorly fitted or top-dose-only effect, or another doubt; inactive = no such curve, though single readings can be large; an effect the other way counts as inactive or inconclusive. Potency is the fitted concentration of half-maximal effect.

Cc1cc(C(=O)Nc2ccccc2-c2nc(CNC(=O)c3cc4ccccc4cn3)c(C)o2)c(C)o1 was read as S2 tox inactive.
For COc1cc(/C=C/c2ccc(O)cc2)cc(OC)c1 the results were HT1080 IDH1KD tx -2%, TGFb SMAD3 inh -10%, HT1080NT lethal -2%, HepG2 tox -37%, S2 tox inactive and ATXN2 expr inh 9%.
`O=[N+]([O-])c1ccc(Sc2cccc3cccnc23)c([N+](=O)[O-])c1` gave HT1080 IDH1KD tx -27%, TGFb SMAD3 inh 4µM*, HT1080NT lethal inconclusive, HepG2 tox -105%, S2 tox 6.3µM* and ATXN2 expr inh inconclusive.
Cn1c(CCN2CCN(c3ccccn3)CC2)nc2cc(NC(=O)COc3ccccc3)ccc21 was read as HT1080 IDH1KD tx -3%, TGFb SMAD3 inh inconclusive, HT1080NT lethal -18%, HepG2 tox -18% and S2 tox inconclusive.
Screening CC(=O)Nc1ccc(NC(=O)CCc2c(C)nc3c(c(C)nn3-c3ccc(C)cc3)c2C)cc1 returned HepG2 tox 2%.
Screening COC(=O)c1ccc(CSC(=N)N)o1 returned HT1080 IDH1KD tx -23%, TGFb SMAD3 inh 0%, HT1080NT lethal -13%, HepG2 tox -21%, S2 tox inconclusive and ATXN2 expr inh inconclusive.
Screening COc1ccc(N=Nc2c(C)[nH]c3ccccc23)cc1 returned HT1080 IDH1KD tx 18µM*, TGFb SMAD3 inh -3%, HT1080NT lethal inconclusive, HepG2 tox -9%, S2 tox inactive and ATXN2 expr inh -25%.
`Cn1c(=O)c(C(=O)NNC(=O)c2cccc(Cl)c2)c(O)c2ccccc21` gave HT1080 IDH1KD tx 9.2µM*, TGFb SMAD3 inh inconclusive, HT1080NT lethal 6.5µM*, HepG2 tox -31%, S2 tox inconclusive and ATXN2 expr inh inconclusive.
Screening CCOC(=O)C1=C(Cn2cnc3ccccc32)NC(=O)NC1c1cc(C)ccc1C (stereo not given) returned HT1080 IDH1KD tx inconclusive, TGFb SMAD3 inh inconclusive, HT1080NT lethal inconclusive, HepG2 tox -27%, S2 tox 32µM* and ATXN2 expr inh inconclusive.
`CC(C)c1ccccc1NC(=O)Nc1nc(C(N)Cc2ccc(C(F)(F)F)cc2)cs1` (stereo not given) gave HT1080 IDH1KD tx inconclusive, TGFb SMAD3 inh 11µM*, HT1080NT lethal 5.8µM*, HepG2 tox 8.9µM* and ATXN2 expr inh inconclusive.
For CCOC(=O)C(=Cc1ccc(-c2ccsc2C(=O)OC)o1)C(=O)OCC the results were HT1080 IDH1KD tx inconclusive, TGFb SMAD3 inh inconclusive, HT1080NT lethal 4%, HepG2 tox -7%, S2 tox inactive and ATXN2 expr inh inconclusive.
`Oc1cccc2ccc(Nc3ccccn3)nc12` gave HT1080 IDH1KD tx 5.8µM*, TGFb SMAD3 inh inconclusive, HT1080NT lethal 5.8µM*, HepG2 tox 5.6µM* and ATXN2 expr inh 0%.
For Cc1cc2c3c(c1)C(C)(c1ccccc1)CC(C)(C)N3C(=O)C21C(C#N)=C(N)OC2=C1C(=O)CC(C)(C)C2 (stereo not given) the results were HT1080 IDH1KD tx 18µM*, TGFb SMAD3 inh inconclusive, HT1080NT lethal -1%[9.24 µM], HepG2 tox -109%, S2 tox inconclusive and ATXN2 expr inh inconclusive.
For CC(C)CC1C(=O)N(Cc2cn(CCC3OCCO3)nn2)CCS(=O)(=O)N1Cc1ccc(-c2ccccc2)cc1 (stereo not given) the results were HT1080 IDH1KD tx -27%, TGFb SMAD3 inh inconclusive, HT1080NT lethal inconclusive, HepG2 tox -44%, S2 tox inconclusive and ATXN2 expr inh inconclusive.
COc1ccc(C2c3c(ncn(CCCO)c3=N)Oc3ccc4ccccc4c32)cc1 (stereo not given) was read as HT1080 IDH1KD tx 21µM*, TGFb SMAD3 inh inconclusive, HT1080NT lethal 21µM*, HepG2 tox -150% and ATXN2 expr inh inconclusive.
`COc1cc(C)c(C(=O)CC(=O)c2c(C)cc(OC)cc2C)c(C)c1` gave HT1080 IDH1KD tx inconclusive, TGFb SMAD3 inh 6%, HT1080NT lethal -14%, HepG2 tox -63%, S2 tox inactive and ATXN2 expr inh 25µM*.
Screening CCOc1ccc(NC(=O)Nc2cc(C(C)C)c(O)cc2C)cc1 returned HT1080 IDH1KD tx 0%, TGFb SMAD3 inh -2%, HT1080NT lethal -12%, HepG2 tox 5%, S2 tox inactive and ATXN2 expr inh -8%.
Screening CC(=O)C1=C(O)CC(c2ccccc2)CC1=NCCc1c(C)[nH]c2ccc(C)cc12 (stereo not given) returned HT1080 IDH1KD tx -2%, TGFb SMAD3 inh -5%, HT1080NT lethal -3%, HepG2 tox -8%, S2 tox inactive and ATXN2 expr inh -23%.
O=C(CNC(=O)C1COc2ccccc2O1)N/N=C\c1ccccc1Cl (stereo not given) was read as HT1080 IDH1KD tx 13%, TGFb SMAD3 inh -13%, HT1080NT lethal 4%, HepG2 tox -15%, S2 tox inactive and ATXN2 expr inh -8%.
`CCOC(=O)C1=C(COC(=O)c2sccc2C)NC(=O)NC1C` (stereo not given) gave HT1080 IDH1KD tx -9%, TGFb SMAD3 inh 3%, HT1080NT lethal -2%, HepG2 tox -8% and S2 tox inactive.
O=C(NCCn1cc(SCc2ccc(F)cc2)c2ccccc21)c1cccs1 was read as TGFb SMAD3 inh 11µM*, HepG2 tox -22%, S2 tox inconclusive and ATXN2 expr inh inconclusive.
Screening COc1ccc2c(=O)cc(-c3ccncc3)oc2c1OC returned HT1080 IDH1KD tx 23µM*, TGFb SMAD3 inh inconclusive, HT1080NT lethal inconclusive, HepG2 tox -26%, S2 tox inactive and ATXN2 expr inh -25%.
`Cc1ccc(-n2cc(S(=O)(=O)c3ccc(C)cc3)[nH]c2=O)cc1` gave HT1080 IDH1KD tx -2%, TGFb SMAD3 inh inconclusive, HT1080NT lethal -4%, HepG2 tox 3.2µM*, S2 tox inactive and ATXN2 expr inh -11%.
Screening COc1ccc2ncc3c(-c4ccc(C)c(C)c4)nn(CC(=O)Nc4ccccc4)c3c2c1 returned TGFb SMAD3 inh 23%, HepG2 tox 4%, S2 tox inactive and ATXN2 expr inh 0%.
For COc1cc(/C=C2/CCC/C(=C\c3cc(O)c(OC)c(Cl)c3)C2=O)cc(Cl)c1O the results were HT1080 IDH1KD tx 21µM*, TGFb SMAD3 inh inconclusive, HT1080NT lethal inconclusive, HepG2 tox 13µM* and ATXN2 expr inh inconclusive.
`COCCNC(=O)CCC(=O)N1Cc2cccc(OC)c2Oc2ncccc21` gave TGFb SMAD3 inh 7%, HepG2 tox -4%, S2 tox inactive and ATXN2 expr inh 1%.
Cc1ccc(/C=N/Nc2ccnc3cc(Cl)ccc23)c(C)c1 was read as HT1080 IDH1KD tx inconclusive, TGFb SMAD3 inh inconclusive, HT1080NT lethal inconclusive, HepG2 tox 14µM*, S2 tox inconclusive and ATXN2 expr inh 35µM*.
CC1(NC(=O)CC(c2ccccc2)(c2ccccc2)c2ccccc2)CCN(CCCc2ccccc2)C1=O (stereo not given) was read as HT1080 IDH1KD tx inconclusive, TGFb SMAD3 inh 8.9µM*, HT1080NT lethal inconclusive, HepG2 tox -21%, S2 tox inconclusive and ATXN2 expr inh -13%.
